# Assay results as given in PubChem BioAssay (EPA / NIEHS).
# Calls of active or inactive are those of the source. The calls were made as follows: active = hit-call score of the fitted dose curve at least 0.9, where 1 is the maximum; inactive = score below 0.9.
# What was measured:
# Conditions in all cases: mRNA level, 48 h; actives raise or lower the signal
# [1] = read-out: growth arrest and DNA damage 45 (GADD45A), GADD45A (gene 1647); assay: LTEA_HepaRG_GADD45A: Life Technologies and Expression Analysis (LTEA) Assay for growth arrest and DNA damage 45 (GADD45A) using HepaRG (AID 2283458)
# In short: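 Transcript induction or loss, quantified by TaqMan qRT-PCR against three housekeeping genes, is the read-out. HepaRG cells received chemicals for 48 h across eight half-log concentrations from 100 uM in 0.5% DMSO; gain and loss fitted relative to DMSO.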
# [2] = read-out: ABC Transporter (ABCB1), ABCB1 (gene 5243); assay: LTEA_HepaRG_ABCB1: Life Technologies and Expression Analysis (LTEA) Assay for ABC Transporter (ABCB1) using HepaRG (AID 2283460)
# In short: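 ABCB1 transcript level measured by TaqMan qRT-PCR against three housekeeping genes after 48 h chemical exposure of differentiated HepaRG cells. Top concentration 100 uM, half-log steps, eight points, 0.5% DMSO vehicle; bidirectional fit relative to DMSO.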
# [3] = read-out: growth arrest and DNA damage 45 (GADD45B), GADD45B (gene 4616); assay: LTEA_HepaRG_GADD45B: Life Technologies and Expression Analysis (LTEA) Assay for growth arrest and DNA damage 45 (GADD45B) using HepaRG (AID 2283461)
# In short: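 Human HepaRG monolayers receive chemicals for 48 h at eight half-log concentrations, highest 100 uM, in 0.5% DMSO. Expression is measured by TaqMan qRT-PCR and normalized to ACTB, GAPDH and POLR2A.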
# [4] = read-out: ABC Transporter (ABCC3), ABCC3 (gene 8714); assay: LTEA_HepaRG_ABCC3: Life Technologies and Expression Analysis (LTEA) Assay for ABC Transporter (ABCC3) using HepaRG (AID 2283462)
# In short: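 Transcriptional change of ABCC3 in HepaRG after 48 h treatment, determined by qRT-PCR normalized to endogenous controls. Concentrations spanned eight half-log steps to 100 uM in 0.5% DMSO.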
# [5] = read-out: ABC Transporter (ABCB11), ABCB11 (gene 8647); assay: LTEA_HepaRG_ABCB11: Life Technologies and Expression Analysis (LTEA) Assay for ABC Transporter (ABCB11) using HepaRG (AID 2283463)
# In short: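 ABCB11 transcript levels quantified by TaqMan qRT-PCR against three housekeeping genes after 48 h chemical exposure of HepaRG cultures. Concentrations up to 100 uM in half-log steps, 0.5% DMSO vehicle; both induction and suppression scored.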
# [6] = read-out: ABC Transporter (ABCC2), ABCC2 (gene 1244); assay: LTEA_HepaRG_ABCC2: Life Technologies and Expression Analysis (LTEA) Assay for ABC Transporter (ABCC2) using HepaRG (AID 2283464)
# In short: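 After plating and 48 h culture, HepaRG medium is replaced with serum-free induction medium and chemicals are added (8 concentrations, max 100 uM, 0.5% DMSO) for 48 h. Total RNA then undergoes qRT-PCR for ABCC2 with housekeeping normalization.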
# [7] = read-out: Broad substrate specificity ATP-binding cassette transporter ABCG2 (Homo sapiens) (UniProt Q9UNQ0); assay: LTEA_HepaRG_ABCG2: Life Technologies and Expression Analysis (LTEA) Assay for ABC Transporter (ABCG2) using HepaRG (AID 2283465)
# In short: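 ABCG2 transcript was quantified by TaqMan qRT-PCR against three housekeeping genes in HepaRG cells. Cells were treated in duplicate for 48 h across an 8-point half-log series up to 100 uM, with 0.5% DMSO vehicle. Gain or loss versus DMSO was fit.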
# [8] = read-out: Peroxisomal acyl-coenzyme A oxidase 1 (ACOX1) gene, ACOX1 (gene 51); assay: LTEA_HepaRG_ACOX1: Life Technologies and Expression Analysis (LTEA) Assay for Peroxisomal acyl-coenzyme A oxidase 1 (ACOX1) gene using HepaRG (AID 2283467)
# In short: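 ACOX1 transcript levels were quantified by TaqMan qRT-PCR against three housekeeping genes after 48 h chemical exposure of differentiated human HepaRG cells. Exposure used eight half-log steps topping at 100 uM, 0.5% DMSO vehicle, in duplicate. Bidirectional curve fits were made relative to DMSO.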
# [9] = read-out: Forkhead box O3 (FOXO3), FOXO3 (gene 2309); assay: LTEA_HepaRG_FOXO3: Life Technologies and Expression Analysis (LTEA) Assay for Forkhead box O3 (FOXO3) using HepaRG (AID 2283459)
# In short: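 FOXO3 transcript measured by qRT-PCR (normalized to ACTB, GAPDH, POLR2A) after 48 h exposure of HepaRG cells in serum-free induction medium. Duplicates, eight half-log concentrations up to 100 uM, 0.5% DMSO; gain or loss fitted against DMSO.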
# [10] = read-out: ATP-citrate lyase (ACLY), ACLY (gene 47); assay: LTEA_HepaRG_ACLY: Life Technologies and Expression Analysis (LTEA) Assay for ATP-citrate lyase (ACLY) using HepaRG (AID 2283466)
# In short: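 ACLY mRNA quantified by qRT-PCR on Fluidigm arrays against three housekeeping genes, after 48 h chemical treatment of HepaRG cells (top concentration 100 uM, half-log steps, 0.5% DMSO vehicle). Up- or down-regulation fitted relative to DMSO.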
# Chain of Broad substrate specificity ATP-binding cassette transporter ABCG2 (Homo sapiens) (Q9UNQ0 whole entry, looked up): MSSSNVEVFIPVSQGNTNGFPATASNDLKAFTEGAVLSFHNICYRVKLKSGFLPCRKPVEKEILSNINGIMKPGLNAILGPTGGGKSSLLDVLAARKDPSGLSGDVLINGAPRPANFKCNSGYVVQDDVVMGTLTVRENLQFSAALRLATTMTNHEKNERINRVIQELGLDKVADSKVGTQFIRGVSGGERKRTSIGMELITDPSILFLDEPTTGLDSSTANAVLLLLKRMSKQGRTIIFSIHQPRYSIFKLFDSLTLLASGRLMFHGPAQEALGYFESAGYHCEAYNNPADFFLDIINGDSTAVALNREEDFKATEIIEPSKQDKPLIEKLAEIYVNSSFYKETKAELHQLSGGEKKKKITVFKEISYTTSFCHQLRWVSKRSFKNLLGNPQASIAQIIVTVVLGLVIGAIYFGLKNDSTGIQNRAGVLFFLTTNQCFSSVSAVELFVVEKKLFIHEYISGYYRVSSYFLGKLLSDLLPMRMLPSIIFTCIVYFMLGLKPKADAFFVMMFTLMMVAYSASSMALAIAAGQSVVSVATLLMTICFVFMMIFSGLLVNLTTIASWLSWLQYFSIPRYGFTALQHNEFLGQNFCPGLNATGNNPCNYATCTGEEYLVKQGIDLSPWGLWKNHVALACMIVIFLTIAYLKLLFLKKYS
smiles,measurement,setting,value
Oc1cc2ccccc2c2ccccc12,outcome,[1],inactive
same,outcome,[2],inactive
same,outcome,[3],inactive
same,outcome,[4],inactive
same,AC50,[5],38.9 µM (active)
same,outcome,[6],inactive
same,outcome,[7],inactive
same,outcome,[8],inactive
CCCCC(CC)COC(=O)CCCCC(=O)OCc1ccccc1 (configuration not stated),outcome,[1],inactive
same,outcome,[9],inactive
same,outcome,[2],inactive
same,outcome,[3],inactive
same,outcome,[4],inactive
same,outcome,[6],inactive
same,outcome,[7],inactive
same,outcome,[8],inactive
Nc1cccc2c(N)cccc12,outcome,[1],inactive
same,AC50,[9],22.4 µM (active)
same,outcome,[2],inactive
same,outcome,[3],inactive
same,outcome,[4],inactive
same,outcome,[6],inactive
same,outcome,[7],inactive
same,outcome,[8],inactive
CN1CCC[C@H]1c1cccnc1,outcome,[1],inactive
same,outcome,[9],inactive
same,outcome,[2],inactive
same,outcome,[3],inactive
same,outcome,[4],inactive
same,outcome,[6],inactive
same,outcome,[7],inactive
same,outcome,[10],inactive
same,AC50,[8],12.6 µM (active)
CC(C)(C)c1ccc(O)c(C(C)(C)C)c1,outcome,[1],inactive
same,outcome,[9],inactive
same,outcome,[2],inactive
same,outcome,[3],inactive
same,outcome,[4],inactive
same,outcome,[5],inactive
same,outcome,[6],inactive
same,outcome,[7],inactive
same,outcome,[8],inactive
CCCCCCC(=O)O,outcome,[1],inactive
same,outcome,[2],inactive
same,outcome,[3],inactive
same,outcome,[4],inactive
same,outcome,[5],inactive
same,outcome,[6],inactive
same,outcome,[7],inactive
same,outcome,[10],inactive
same,outcome,[8],inactive
CC(C)CCCCCCOC(=O)CCCCC(=O)OCCCCCCC(C)C,outcome,[1],inactive
same,outcome,[9],inactive
same,outcome,[2],inactive
same,outcome,[3],inactive
same,outcome,[4],inactive
same,outcome,[5],inactive
same,outcome,[6],inactive
same,outcome,[7],inactive
same,outcome,[8],inactive
CCCCCCCCCCCCCCCS(=O)(=O)Oc1ccccc1,outcome,[1],inactive
same,outcome,[9],inactive
same,AC50,[2],13.3 µM (active)
same,outcome,[3],inactive
same,outcome,[4],inactive
same,AC50,[6],11.2 µM (active)
same,outcome,[7],inactive
same,outcome,[8],inactive
OC1CCCCC1,outcome,[1],inactive
same,outcome,[9],inactive
same,outcome,[2],inactive
same,outcome,[3],inactive
same,outcome,[4],inactive
same,outcome,[5],inactive
same,outcome,[6],inactive
same,outcome,[7],inactive
same,outcome,[8],inactive
CCc1ccc(CCOc2ccc(CC3SC(=O)NC3=O)cc2)nc1 (configuration not stated),AC50,[1],50 µM (active)
same,outcome,[9],inactive
same,AC50,[2],11.2 µM (active)
same,AC50,[3],11.9 µM (active)
same,outcome,[4],inactive
same,outcome,[6],inactive
same,AC50,[7],36.4 µM (active)
same,AC50,[10],50 µM (active)
same,AC50,[8],0.718 µM (active)
CC#C[C@]1(O)CC[C@H]2[C@@H]3CCC4=CC(=O)CCC4=C3[C@@H](c3ccc(N(C)C)cc3)C[C@@]21C,AC50,[1],72.6 µM (active)
same,AC50,[9],91.2 µM (active)
same,AC50,[2],26.9 µM (active)
same,AC50,[3],12 µM (active)
same,outcome,[4],inactive
same,AC50,[6],2.42 µM (active)
same,AC50,[7],29.8 µM (active)
same,AC50,[10],79.1 µM (active)
same,outcome,[8],inactive
COC(=O)CCCCC(=O)OC,outcome,[1],inactive
same,outcome,[2],inactive
same,outcome,[3],inactive
same,outcome,[4],inactive
same,outcome,[5],inactive
same,outcome,[6],inactive
same,outcome,[7],inactive
same,outcome,[10],inactive
same,outcome,[8],inactive
O=c1c(-c2ccc(O)cc2)coc2cc(O)ccc12,outcome,[1],inactive
same,outcome,[9],inactive
same,outcome,[2],inactive
same,outcome,[3],inactive
same,outcome,[4],inactive
same,outcome,[5],inactive
same,outcome,[6],inactive
same,outcome,[7],inactive
same,outcome,[10],inactive
same,outcome,[8],inactive
C#C[C@]1(O)CC[C@H]2[C@@H]3CCC4=CC(=O)CC[C@@H]4[C@H]3CC[C@@]21C,outcome,[1],inactive
same,outcome,[9],inactive
same,AC50,[2],9.92 µM (active)
same,outcome,[3],inactive
same,outcome,[4],inactive
same,AC50,[6],50 µM (active)
same,AC50,[7],15.4 µM (active)
same,outcome,[8],inactive
